Only some compounds are listed: those with a hit (about 0.83% of all), similar ones and a draw of the others.
MLL CXXC-DNA inh – inhibitors of human MLL CXXC domain-DNA interaction. 0.037% of 290,000 active. Q03164. AID 2662. Potency, µM (top dose mostly 115 µM), actives largely listed as inhibitors. MLL-CXXC / FITC-HOXA9 DNA fluorescence polarization; active = well fitted inhibition curve with a large enough effect in the polarisation, with a control signal flat, not every such curve was filed as active; inconclusive = small, poorly fitted or top-dose-only effect, or effect the other way, or a change in a side signal; inactive = no such curve, though single readings can be large or run the other way; the % refers to the polarisation
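Steps: dispense CXXC domain solution (7 uM) → pin compounds or unlabeled HOX-A9 DNA control → 5 min ambient → add FLSN-HOX-A9 solution (50 nM) → spin → 30 min ambient → fluorescence polarization. Tris pH 7.5/NaCl/DTT/BSA buffer.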
Menin-MLL FL inh – menin-MLL binding inhibition, fluorescein peptide. FP activity change, % at 61.4 µM. Fluorescence polarization, fluorescein-MLL peptide displacement from menin. 290,000 tested, under 10 active; active = well fitted curve in the direction sought with a large enough effect in the polarisation, not every such curve was filed as active; inconclusive = small, poorly fitted or top-dose-only effect, or effect the other way, or a change in a side signal; inactive = no such curve, though single readings can be large or run the other way; the % refers to the polarisation
GLS inh – glutaminase GLS (human) inhibition | Potency, µM (highest dose often 45.5 µM), hits mostly inhibitors | GLS enzymatic activity, qHTS titration | 0.21% of 410,000 active | AID 624170 | O94925; active = well fitted inhibition curve with a large enough effect; inconclusive = small, poorly fitted or top-dose-only effect, or another doubt; inactive = no such curve, though single readings can be large or run the other way
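Assay buffer: 45 mM KH2PO4 pH 8.2, 0.02% Tween-20. hKGA acts on L-glutamine (1 mM solution added); product glutamate is reported by an oxidase/peroxidase Amplex Red coupling, with fluorescence taken at baseline and 30 min.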
Six1-Eya2 blk – blocks human Six1 binding to Eya2 | Q15475+O00167 | AlphaScreen GST-Six1/His-Eya2 binding, biochemical; stronger effect = lower value | activity change, % (no concentration beside the values) | 0.56% of 360,000 active
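GST-Six1 + His-Eya2 (5X stock: 250/500 nM); Tris pH 8.0, 300 mM NaCl, 0.05% BSA, 0.02% Tween 20; GSH donor/Ni acceptor beads; 1 h 37 °C dark; AlphaScreen readout.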
CtBP-E1A inh – inhibitors of CtBP/E1A interaction | AlphaScreen GST-E1A/His-CtBP binding, 1536-well; stronger effect = lower value | 0.49% of 340,000 active | activity change, % (no concentration beside the values)
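In 5 uL wells, 23 nL compound meets equimolar GST-E1A and His-CtBP (5X stock 125 nM each) for 2 h, 37 °C. Beads (5X, 50 ug/mL) then 1 h, 37 °C, dark.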
Menin-MLL TR inh – displaces Texas Red mutant MLL peptide from human menin | 0.23% of 270,000 active | O00255 | Menin + Texas Red MLL mutant peptide, fluorescence polarization | Potency, µM (series often up to 61.6 µM), actives largely listed as inhibitors; active = well fitted inhibition curve with a large enough effect in the polarisation, with a control signal flat, not every such curve was filed as active; inconclusive = small, poorly fitted or top-dose-only effect, or effect the other way, or a change in a side signal; inactive = no such curve, though single readings can be large or run the other way; the % refers to the polarisation
Numbers stand for hits; 0 = inactive; ? = inconclusive; - = no result given; [ ] = remark or other dose. Rule as the data show it, unless noted: active = activity change below about -65%; inconclusive = mostly about -30% to -63%; inactive = weaker than that.

SMILES	MLL CXXC-DNA inh	Menin-MLL FL inh	GLS inh	Six1-Eya2 blk	CtBP-E1A inh	Menin-MLL TR inh
COc1ccc(-c2nc(-c3ccc(O)cc3O)cs2)cc1OC	0	0	?	0	0	?
CCCSCCCNC(=O)c1cc2n(n1)CCCN(Cc1ccc(C)cc1)C2=O	-	-	0	-	-	-
O=S(=O)(Nc1cccc(-c2cn3cccnc3n2)c1)c1ccccc1	?	-	0	-83.4	0	-
CC(=O)NC(c1cccc([N+](=O)[O-])c1)c1ccc2cccnc2c1O (centres undefined)	?	0	0	-68.6	-92.4	0
Cc1c(-c2ccc(O)cc2)n(Cc2ccc(OCCN3CCCCCC3)cc2)c2ccc(O)cc12	-	-	0	-	-	-
COc1ccc2nc3oc(C(=O)Nc4cccc(C(F)(F)F)c4)cc3cc2c1	-	-	0	-	-	-
Cc1ccc(Nc2c(-c3c[nH]c4ccccc34)nc3cc(C)ccn23)cc1	-	-	0	-	-	-
COc1cc2ccnc(C=O)c2cc1OC	-	-	0	?	0	-
O=C(CN1CCOCC1)N/N=C/C(Br)=C\c1ccccc1	0	0	0	0	-81	0
O=C(CNC(=O)c1ccccc1)N/N=C/c1cc(Br)ccc1O	0	-	0	-65.0	0	0
COC(=O)C1=C(C)NC(C)=C(C(=O)NCCCN2CCC(c3ccccc3)(c3ccccc3)CC2)C1c1ccc([N+](=O)[O-])cc1 (centres undefined)	-	0	-	-	-	0
Cc1c(NC(=S)N/N=C/c2ccc([N+](=O)[O-])cc2O)c(=O)n(-c2ccccc2)n1C	0	0	0	-83.9	-93.2	-
CC1=C/C(=C\c2ccc(Br)o2)C(=O)O1	0	0	11µM	0	0	0
CC1=NN(c2ccc(Cl)c(C(=O)O)c2)C(=O)C1	0	0	13µM	0	0	0
O=c1[nH]nc(N=Nc2c(O)[nH]c3ccc(F)cc23)c(=O)[nH]1	-	-	0	-80	-71	-
CCOC(=O)C1=C(C)N=c2s/c(=C/c3cccc([N+](=O)[O-])c3O)c(=O)n2C1c1ccccc1 (centres undefined)	0	?	?	-71	-80	0
COc1ccc(OC)c(/C=C/C(=O)OCC(=O)N2C(C)CCCC2C)c1 (centres undefined)	-	-	0	-67	-94	-
Cc1c(NC(=S)N/N=C\c2ccccc2O)c(=O)n(-c2ccccc2)n1C	0	0	0	-90.4	0	0
Cc1ccnc2c1ccc1ccccc12	0	0	0	0	0	0
O=C(Cn1ncc2c3ccccc3n(Cc3ccccc3F)c2c1=O)NCc1ccccc1Cl	-	-	0	-	-	-
O=C(CSc1ccc(-c2cccnc2)nn1)c1ccc([N+](=O)[O-])cc1	0	0	0	0	0	?
CC(=O)c1ccc(NC(=O)CC2Sc3ccccc3NC2=O)cc1 (centres undefined)	-	-	0	-	-	-
CN(CC(=O)N1CC=C(c2ccccc2)CC1)S(=O)(=O)c1ccc2c(c1)c(=O)n(C)c(=O)n2C	0	0	0	0	0	0
CC(C)(CO)C(O)C(=O)NCCCC(=O)O (centres undefined)	-	-	0	-	-	-
COc1ccc2c(c1O)C(=O)c1ccccc1C2=O	0	0	-	-	-	?
SMILES	MLL CXXC-DNA inh	Menin-MLL FL inh	GLS inh	Six1-Eya2 blk	CtBP-E1A inh	Menin-MLL TR inh
Cc1ccc(CN2C(=O)C(O)(c3c[nH]c4ccccc34)c3cc(Cl)ccc32)cc1 (centres undefined)	-	-	0	-	-	-
S=c1[nH]nc(-c2ccccn2)n1/N=C/c1cccc2ccccc12	0	0	?	-67	?	0
O=C(CSc1ccc2ccccc2c1)NCCc1ccc(O)c(O)c1	0	0	1.41µM	0	0	0
O=C(O)CCCCCNS(=O)(=O)c1cccc2c1C(=O)c1ccccc1C2=O	0	0	0	-76	0	0
CC1=C(C(=O)OC(C)C)C(c2ccc(Cl)cc2)n2c(s/c(=C\c3ccc(OCC(=O)O)cc3)c2=O)=N1 (centres undefined)	0	?	11µM	0	-	0
O=c1[nH]cnc2nn(-c3ccccc3)nc12	0	0	0	?	-65.4	0
CCN(CC(=O)Nc1ccccc1C(F)(F)F)C(=O)c1ccccc1Cc1ccccc1	-	-	0	0	0	-
Oc1ccc(/C=N/Nc2ccnc3cc(Cl)ccc23)c(O)c1O	?	0	12.6µM	0	0	?
CSCC[C@H](NC(=O)CN)C(=O)N[C@@H](CC(=O)O)C(=O)N[C@@H](CO)C(=O)N[C@@H](CC(C)C)C(=O)N[C@@H](C)C(=O)N[C@@H](Cc1ccccc1)C(=O)N[C@@H](CO)C(=O)NCC(=O)NCC(=O)N[C@@H](CC(C)C)C(N)=O	-	0	-	-	-	0
O=C(COC(=O)c1c2c(nc3ccccc13)/C(=C\c1ccco1)CC2)NC1CCCC1	-	-	?	0	0	-
Clc1ccccc1-c1nc(NC2CCNCC2)c2ccccc2n1	-	0	-	-	-	0
COc1ccc2cc(C#N)c(SCC(=O)NNC(=O)Cc3ccccc3)nc2c1	0	0	0	0	0	11.2µM
O=C(Nc1ccccc1C(=O)O)c1ccc(NC(=O)C2CCCCC2)cc1	0	0	0	-83.4	-77.3	?
CCCCN(CC)Cc1ccc(CNS(=O)(=O)c2cc3c(cc2Cl)NC(=O)CO3)o1	-	-	0	-	-	-
CN(C)c1ccc(C(c2ccc(N(C)C)cc2)c2ccc([N+](=O)[O-])cc2)cc1	0	0	0	-83.1	?	0
CCN(CC(=O)Nc1ccccc1C(F)(F)F)C(=O)C1CC(=O)N(Cc2ccccc2)C1 (centres undefined)	-	-	0	-86	0	-
S=c1[nH]nc(-c2ccccn2)n1/N=C/c1ccccc1	0	-	0	?	0	0
O=C(CNC(=O)c1ccccc1Br)N/N=C/c1cccs1	0	0	0	0	-	0
CN1CCN(c2ncc3nc(CCc4ccccc4)c(=O)n(C)c3n2)CC1	-	0	-	-	-	0
Nc1c(Cl)ncnc1N/N=C/c1ccnc2ccccc12	0	-	0	0	0	0
NC(=S)N/N=C/c1ccccc1	0	0	0	0	0	0
Nc1c(Cl)ncnc1N/N=C/c1cccnc1	0	0	?	0	0	-
O=[N+]([O-])c1ccc(O)c(/C=N/Nc2nn[nH]n2)c1	0	0	0	-74.2	?	0
Cn1sc(=O)n(Cc2ccccc2)c1=O	-	0	-	-	-	0
O=C(CN1CC(c2ccccc2)CC1=O)N/N=C/c1cc(Br)ccc1O (centres undefined)	0	0	0	-84.3	-89.8	0
CCOc1cccc(/C=N/NC(=O)c2cc(C3CC3)[nH]n2)c1O	0	0	0	-86	-	0
Oc1ccc(Cl)cc1C1=NNC(c2cc(Br)cc3c2OCOC3)C1 (centres undefined)	0	0	0	0	0	10µM
CC(C)N(Cc1ccccc1)S(=O)(=O)c1ccc(-c2cc(C(F)(F)F)on2)s1	-	-	0	-	-	-
O=S(=O)(Nc1cc(O)cc2cccnc12)c1ccc(Cl)s1	-	0	-	-	-	?
COc1ccc(CC(=O)N/N=C/C=C/c2ccc3c(c2)OCO3)cc1OC	0	0	0	-69	0	-

Source: PubChem (National Center for Advancing Translational Sciences (NCATS))
